Experimental data as given in paper PMC5540273 (PLoS ONE, 2017).

Assays:
Details in all cases: concentration: 1 μM, replicates: in singlicate; n = 1
MYLK4 = tested on: MYLK4
MYLK = tested on: MYLK
MYO3A = tested on: MYO3A
MYO3B = tested on: MYO3B
NDR1 = tested on: T1, NDR1
T1 construct: gene STK38

NDR2 = tested on: NDR2
NEK10 = tested on: NEK10
NEK11 = tested on: NEK11
NEK1 = tested on: NEK1
NEK2 = tested on: NEK2
NEK3 = tested on: NEK3
NEK4 = tested on: NEK4
NEK5 = tested on: NEK5
NEK6 = tested on: NEK6
NEK7 = tested on: NEK7
NEK9 = tested on: NEK9
NIK = tested on: T2, NIK
T2 construct: gene MAP3K14

NIM1 = tested on: T3, NIM1
T3 construct: gene MGC42105

NLK = tested on: NLK
OSR1 = tested on: T4, OSR1
T4 construct: gene OXSR1
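Also: KINOMEscan kinase panel screen.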

Compound | %Inh (MYLK4) | %Inh (MYLK) | %Inh (MYO3A) | %Inh (MYO3B) | %Inh (NDR1) | %Inh (NDR2) | %Inh (NEK10) | %Inh (NEK11) | %Inh (NEK1) | %Inh (NEK2) | %Inh (NEK3) | %Inh (NEK4) | %Inh (NEK5) | %Inh (NEK6) | %Inh (NEK7) | %Inh (NEK9) | %Inh (NIK) | %Inh (NIM1) | %Inh (NLK) | %Inh (OSR1)
Clc1ccc(-c2cc(-c3c[nH]nc3-c3ccccn3)ccn2)cc1 [GW681251] | 0% | 0% | 0% | 0% | 0% | 0% | 12% | 0% | 0% | 0% | 3% | 8% | 36% | 0% | 0% | 2% | 30% | 16% | 11% | 2%
O=C(CCO)NCCn1ccc2ncnc(Nc3ccc(Oc4cccc(C(F)(F)F)c4)c(Cl)c3)c21 | 6% | 0% | 0% | 3% | 20% | 0% | 0% | 0% | 0% | 0% | 18% | 0% | 0% | 0% | 0% | 0% | 6% | 0% | 0% | 0%
Cl.Fc1ccccc1COc1ccc(Nc2ncnc3ccc(-c4nnc(C(F)(F)F)o4)cc23)cc1Cl [GW424170] | 0% | 0% | 0% | 0% | 0% | 16% | 0% | 0% | 0% | 0% | 0% | 0% | 4% | 0% | 0% | 0% | 10% | 0% | 0% | 0%
COc1ccc(NC(=O)c2ccc(-c3cc(-c4nnc(C)o4)ccc3C)cc2)cc1 [GW595885] | 0% | 14% | 16% | 16% | 12% | 0% | 16% | 0% | 0% | 0% | 5% | 19% | 4% | 0% | 0% | 0% | 0% | 20% | 10% | 14%
COc1cc2c(Nc3cccc(NC(=O)c4ccccc4)c3)ncnc2cc1OCCCN1CCOCC1 [GSK223810] | 2% | 2% | 0% | 0% | 0% | 0% | 0% | 0% | 1% | 2% | 0% | 0% | 0% | 0% | 0% | 21% | 0% | 0% | 33% | 16%
CS(=O)(=O)CCNCc1nc(-c2ccc3ncnc(Nc4ccc(OCc5cccc(F)c5)c(Cl)c4)c3c2)cs1.Cl [GW583340] | 4% | 1% | 34% | 0% | 0% | 15% | 0% | 0% | 0% | 16% | 3% | 0% | 6% | 0% | 0% | 11% | 0% | 6% | 0% | 0%
CNc1nccc(-c2c(-c3ccc(F)cc3)ncn2CCCN2CCOCC2)n1 [SB-222516] | 0% | 0% | 0% | 0% | 0% | 28% | 0% | 0% | 0% | 0% | 17% | 2% | 100% | 0% | 0% | 0% | 47% | 14% | 0% | 27%
CSc1ccc(NC2=C(c3ccccc3Cl)C(=O)NC2=O)cc1 [SB-342411] | 10% | 4% | 0% | 0% | 31% | 0% | 29% | 0% | 75% | 8% | 0% | 0% | 8% | 0% | 0% | 15% | 0% | 0% | 56% | 2%
Nc1nc(-c2ccc3c(N)n[nH]c3c2)cc(N2CCCCC2)n1 [GSK2228768] | 0% | 1% | 0% | 0% | 0% | 0% | 0% | 0% | 0% | 3% | 0% | 3% | 4% | 0% | 0% | 0% | 0% | 0% | 0% | 7%
COC(=O)c1c(-c2ccccc2)c2cc(Cl)ccc2c(=O)n1Cc1ccc(S(C)(=O)=O)cc1 | 5% | 34% | 0% | 0% | 0% | 0% | 13% | 0% | 0% | 83% | 4% | 0% | 0% | 2% | 0% | 0% | 0% | 0% | 0% | 0%
Cl.Cn1ccc(-c2cccc(Nc3ccnc4cc(-c5nccs5)ccc34)c2)n1 [GW525701] | 0% | 7% | 43% | 0% | 19% | 0% | 4% | 15% | 0% | 0% | 17% | 0% | 0% | 0% | 0% | 0% | 51% | 18% | 6% | 15%
Cn1cc(-c2ccc3c(c2)CCN3C(=O)Cc2cccc(C(F)(F)F)c2)c2c(N)ncnc21 [GSK2606414] | 0% | 1% | 0% | 7% | 0% | 0% | 18% | 14% | 0% | 15% | 0% | 7% | 0% | 0% | 11% | 8% | 0% | 5% | 0% | 12%
Cl.O=S(=O)(c1cccc(F)c1)c1ccc(Nc2ncnc3cc(Br)sc23)cc1Cl [GSK306886] | 9% | 3% | 22% | 0% | 8% | 1% | 0% | 1% | 32% | 5% | 0% | 0% | 59% | 0% | 0% | 23% | 4% | 0% | 44% | 0%
O=C(Nc1ccccc1F)NC1CCN(c2ccnc(Nc3ccc(F)cc3)n2)C1 (stereo not drawn) [GSK1379722] | 0% | 0% | 2% | 0% | 12% | 0% | 22% | 2% | 0% | 0% | 4% | 9% | 12% | 0% | 0% | 0% | 14% | 15% | 17% | 0%
C[C@H]1CC[C@@H](C(=O)Nc2ccccc2)CN1c1cc(-c2ccc3c(N)n[nH]c3c2)nc(N)n1 [GSK2283293] | 0% | 40% | 7% | 0% | 13% | 0% | 0% | 0% | 0% | 0% | 1% | 1% | 0% | 0% | 0% | 7% | 0% | 12% | 0% | 11%
Clc1cccc(-c2nc(Nc3ccncc3)c3ccccc3n2)c1 [GW873004] | 0% | 0% | 15% | 17% | 15% | 0% | 0% | 0% | 0% | 0% | 36% | 0% | 23% | 14% | 0% | 3% | 0% | 0% | 30% | 0%
COc1cc2ncnc(Nc3ccc(OCc4ccccc4Br)c(Cl)c3)c2cc1OC.Cl [GI261590] | 0% | 10% | 38% | 0% | 0% | 0% | 25% | 0% | 0% | 0% | 12% | 0% | 14% | 0% | 0% | 0% | 20% | 22% | 26% | 0%
Cl.Cl.c1ccc(-c2cc3ccncc3cc2OC2CCNCC2)cc1 [GSK1122999] | 21% | 25% | 10% | 0% | 0% | 0% | 24% | 0% | 0% | 17% | 0% | 2% | 22% | 0% | 4% | 28% | 3% | 12% | 15% | 8%
CCn1c(-c2ccncc2)nc2cnccc21 [SB-735216] | 0% | 24% | 19% | 0% | 28% | 0% | 0% | 51% | 0% | 8% | 14% | 8% | 0% | 6% | 6% | 0% | 15% | 25% | 4% | 15%
FC(F)(F)c1ccc(-c2cc(-c3c[nH]nc3-c3ccccn3)ccn2)cc1 [GW599550] | 1% | 21% | 27% | 0% | 22% | 9% | 17% | 24% | 9% | 1% | 4% | 0% | 0% | 0% | 6% | 52% | 0% | 11% | 22% | 0%
COc1ccc(Nc2nccc(N3CCC(NC(=O)c4cccc(NC(C)=O)c4)C3)n2)cc1 (stereo not drawn) [GSK1379732] | 6% | 29% | 37% | 0% | 15% | 10% | 24% | 48% | 6% | 6% | 11% | 0% | 25% | 0% | 0% | 13% | 28% | 47% | 12% | 7%
